This is a sample that favours compounds with a hit; in the whole collection about 27% have one here.
CYP2C19 act: activators of human cytochrome P450 2C19; 96,000 tested, under 10 active; activation factor at 5 µM; recombinant CYP2C19, luciferin-H EGE luminescence; hits give high values; 0 = fully inhibited enzyme, 1 = untreated enzyme; P33261;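 active means activation factor of at least 2 at 5 µM in the primary screen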;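 further: 0 = wells with 2.5 mM tranylcypromine and 1 = vehicle-only wells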
CYP2C19 inh: human CYP2C19 inhibition; inhibition, % at 5 µM; CYP2C19 Supersomes, luciferin-H EGE luminescence, 30 min; 21% of 96,000 active;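 active means CYP2C19 inhibition above a set limit at 5 µM in the primary screen, cut at about 50% in these data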;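 further: plate controls were negative control wells for no effect and 2.5 mM tranylcypromine positive control for full effect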
Cav32 inh: human Cav3.2 channel inhibition, primary screen; Cav3.2-expressing cells, Fluo-4 calcium fluorescence FDSS; hits give low values; B-score at 10 µM; 4% of 100,000 active; AID 449739;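 active means single-dose well whose peak fluorescence ratio is a statistical outlier from its plate by either plate-standardised score or position-corrected B-score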
Target sequence (O95180 whole entry, looked up): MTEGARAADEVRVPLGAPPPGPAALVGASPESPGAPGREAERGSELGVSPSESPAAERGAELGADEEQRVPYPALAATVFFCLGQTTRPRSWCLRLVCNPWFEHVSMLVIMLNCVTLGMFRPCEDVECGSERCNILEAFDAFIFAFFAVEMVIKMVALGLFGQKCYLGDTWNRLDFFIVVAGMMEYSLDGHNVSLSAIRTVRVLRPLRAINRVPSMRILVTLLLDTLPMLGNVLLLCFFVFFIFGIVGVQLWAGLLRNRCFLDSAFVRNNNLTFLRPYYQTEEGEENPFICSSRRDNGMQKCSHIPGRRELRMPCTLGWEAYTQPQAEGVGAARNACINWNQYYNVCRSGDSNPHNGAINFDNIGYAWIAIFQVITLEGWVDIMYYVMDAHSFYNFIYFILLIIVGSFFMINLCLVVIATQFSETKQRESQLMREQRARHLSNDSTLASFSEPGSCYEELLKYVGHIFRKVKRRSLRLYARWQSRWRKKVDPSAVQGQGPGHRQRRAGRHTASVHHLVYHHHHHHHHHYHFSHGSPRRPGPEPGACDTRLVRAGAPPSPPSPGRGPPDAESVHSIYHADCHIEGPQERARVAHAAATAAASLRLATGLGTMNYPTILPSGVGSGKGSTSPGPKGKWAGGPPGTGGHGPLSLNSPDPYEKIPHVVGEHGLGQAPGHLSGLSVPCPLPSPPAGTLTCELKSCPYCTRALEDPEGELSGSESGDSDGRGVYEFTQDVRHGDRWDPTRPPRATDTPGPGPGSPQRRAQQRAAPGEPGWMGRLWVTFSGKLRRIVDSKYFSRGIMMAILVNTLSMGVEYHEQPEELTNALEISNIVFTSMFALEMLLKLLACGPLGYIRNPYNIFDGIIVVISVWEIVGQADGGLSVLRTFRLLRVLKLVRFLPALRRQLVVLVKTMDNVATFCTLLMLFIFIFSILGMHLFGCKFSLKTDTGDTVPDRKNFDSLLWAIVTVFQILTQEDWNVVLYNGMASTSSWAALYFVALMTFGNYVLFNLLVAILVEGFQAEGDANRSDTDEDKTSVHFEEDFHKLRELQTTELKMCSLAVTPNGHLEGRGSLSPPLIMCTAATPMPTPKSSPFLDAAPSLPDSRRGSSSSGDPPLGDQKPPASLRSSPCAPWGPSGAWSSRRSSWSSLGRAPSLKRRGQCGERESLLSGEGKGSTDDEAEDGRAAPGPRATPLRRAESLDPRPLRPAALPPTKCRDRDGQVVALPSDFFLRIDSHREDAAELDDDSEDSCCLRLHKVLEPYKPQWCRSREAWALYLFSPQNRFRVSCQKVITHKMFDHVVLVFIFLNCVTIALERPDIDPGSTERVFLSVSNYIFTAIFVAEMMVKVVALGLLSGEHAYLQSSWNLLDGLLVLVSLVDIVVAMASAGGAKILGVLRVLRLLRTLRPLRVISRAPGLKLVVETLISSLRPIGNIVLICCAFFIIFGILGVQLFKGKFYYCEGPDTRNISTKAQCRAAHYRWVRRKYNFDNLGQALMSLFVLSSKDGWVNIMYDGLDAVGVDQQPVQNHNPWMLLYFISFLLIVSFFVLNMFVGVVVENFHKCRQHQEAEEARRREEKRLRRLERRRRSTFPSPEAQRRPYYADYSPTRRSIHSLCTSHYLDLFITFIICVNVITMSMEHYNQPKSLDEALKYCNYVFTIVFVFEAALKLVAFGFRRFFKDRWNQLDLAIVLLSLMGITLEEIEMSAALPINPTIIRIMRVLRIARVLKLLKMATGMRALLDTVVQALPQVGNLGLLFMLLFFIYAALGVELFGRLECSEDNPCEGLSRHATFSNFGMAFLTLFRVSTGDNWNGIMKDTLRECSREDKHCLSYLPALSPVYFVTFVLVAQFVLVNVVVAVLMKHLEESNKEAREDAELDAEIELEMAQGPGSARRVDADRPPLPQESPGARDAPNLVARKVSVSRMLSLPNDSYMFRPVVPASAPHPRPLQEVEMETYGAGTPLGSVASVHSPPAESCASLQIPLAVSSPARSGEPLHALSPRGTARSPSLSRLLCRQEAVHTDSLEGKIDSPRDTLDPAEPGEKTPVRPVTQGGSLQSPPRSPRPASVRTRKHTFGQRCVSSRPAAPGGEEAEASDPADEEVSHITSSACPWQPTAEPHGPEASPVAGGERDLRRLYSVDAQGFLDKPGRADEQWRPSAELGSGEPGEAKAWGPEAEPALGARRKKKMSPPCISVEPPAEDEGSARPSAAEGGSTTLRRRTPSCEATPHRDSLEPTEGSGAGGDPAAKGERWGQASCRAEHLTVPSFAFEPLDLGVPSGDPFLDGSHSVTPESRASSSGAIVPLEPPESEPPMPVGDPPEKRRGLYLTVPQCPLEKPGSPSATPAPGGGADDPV
CYP2C9 act: increases human cytochrome P450 2C9 activity. AID 1024. activation factor at 5 µM. recombinant CYP2C9, luciferin-H conversion, luminescence; hits give high values; factor 1 = untreated enzyme, 0 = blocked. 1.4% of 96,000 active. P11712;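 active means activation factor of 2 or more for CYP2C9 at a 5 µM dose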;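 further: 0 = sulfaphenazole-blocked wells and 1 = vehicle-only wells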
CYP2C9 inhib: human CYP2C9 inhibition | CYP2C9 Supersomes, luciferin-H conversion, luminescence | inhibition, % at 5 µM | 20% of 96,000 active | AID 777;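 active means blocking of liver enzyme CYP2C9 beyond about 50% at 5 µM, limit read from the data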
Starred values were filed as active, the others as inactive; nt = no result shown.

SMILES | CYP2C19 act | CYP2C19 inh | Cav32 inh | CYP2C9 act | CYP2C9 inhib
CCN1/C(=C\C=C\C2=[N+](CC)c3ccccc3C2(C)C)C(C)(C)c2ccccc21 | 0.1 | 91.6* | nt | 0.3 | 68.6*
CC(C)CC(=O)NC(Oc1ccc(Cl)cc1)C(Cl)(Cl)Cl (configuration not stated) | 0.2 | 81.7* | -6.18* | 0.7 | 31.0
Cn1c2ccccc2c2cnn(CC(=O)N3CCC4(CC3)OCCO4)c(=O)c21 | 0.4 | 57.0* | nt | 0.9 | 14.0
CCC(=Nc1ccc(OC)cc1OC)c1c(O)n(C)c(=O)n(C)c1=O | 0.9 | 9.8 | -1.39 | 0.9 | 9.8
CC(=O)OC1N=C(c2ccc(Cl)cc2)c2cc(Br)ccc2NC1=O (configuration not stated) | 0.7 | 27.4 | -2.46 | 1.1 | -8.1
O=C1C2CCCN2C(c2ccc(Cl)c(Cl)c2)N1c1ccccn1 (configuration not stated) | nt | nt | -1.44 | nt | nt
CCOC(=O)C1=C(N)Oc2cc(C)oc(=O)c2C12C(=O)N1c3c(cccc32)C(C)=CC1(C)C (configuration not stated) | 0.5 | 53.3* | -3.05 | 0.8 | 16.2
COc1ccc(C(=O)N2CCCC2=O)cc1 | nt | nt | 0.71 | nt | nt
O=C(CCS(=O)(=O)c1ccc(Br)cc1)N1CCC2(CC1)OCCO2 | 0.9 | 11.1 | nt | 0.9 | 13.7
O=C(CNC(=O)c1ccccc1)Nc1ccc(Br)cc1C(=O)c1ccccc1 | 0.5 | 47.2 | -6.95* | 0.8 | 21.8
O=P(Nc1ccccc1)(Nc1ccccc1)Oc1ccc(Cl)cc1 | 0.1 | 86.4* | nt | 0.2 | 81.1*
CC(C)CC1C(C#N)=C(N)Oc2c1c(=O)oc1ccccc21 (configuration not stated) | 0.7 | 27.8 | 0.0465 | 0.2 | 76.8*
CCN(c1ccc(C(O)(C(=O)OC)C(F)(F)F)cc1)S(=O)(=O)c1ccccc1 (configuration not stated) | 0 | 95.3* | -2.91* | 0.2 | 78.7*
O=C(CN1CC(c2ccccc2)CC1=O)Nc1ccccc1 (configuration not stated) | nt | nt | -0.15 | nt | nt
CC(C)CCn1c(=O)c(C(=O)Nc2ccccc2S(N)(=O)=O)c(O)c2ccccc21 | 1.1 | -12.7 | -5.39* | 0.6 | 35.1
CCOc1cc(/C=C2/C(=O)NC(=O)N(c3ccc(CC)cc3)C2=O)ccc1OC(=O)c1cccs1 | 0.4 | 58.7* | 1.51 | 0.8 | 18.7
COc1ccc(CCN(C)Cc2c(F)cccc2F)cc1OC | 0.2 | 80.4* | -0.041 | 0.9 | 14.3
CCSc1cc(C2C(C#N)=C(N)Oc3n[nH]c(C)c32)c(C)o1 (configuration not stated) | 0.1 | 92.4* | -1.87 | 0.3 | 66.8*
O=C(N/N=C1/CN2CCC1CC2)c1cccc(O)c1 | 0.9 | 10.8 | 0.355 | 1 | 1.1
CC1CN(O)C2CCc3nonc3C12O (configuration not stated) | 1 | 4.1 | -0.00788 | 0.9 | 5.5
CCCCn1c(O)c(C(CC)=Nc2ccc(OCC)cc2)c(=O)[nH]c1=O | 0.9 | 11.7 | -1.11 | 0.8 | 19.7
CN(C)P1(N(C)C)=NC(C(F)(F)F)=NC(C(F)(F)F)=N1 | 0.9 | 14.6 | 0.0241 | 1.2 | -20.0
Cc1nc2ccccc2c(=O)n1-c1cccc(O)c1 | 0.6 | 35.8 | -0.19 | 0.8 | 21.8
CCCCn1c(O)c(C(CC)=NC(C)c2ccccc2)c(=O)[nH]c1=O (configuration not stated) | 0.3 | 71.2* | -3.24 | 0.1 | 90.9*
CCOC(=O)c1nc2ccccc2c(=O)n1-c1cccc(C)c1 | 0.6 | 40.9 | 0.543 | 0.5 | 51.8*
SMILES | CYP2C19 act | CYP2C19 inh | Cav32 inh | CYP2C9 act | CYP2C9 inhib
O=C(Cn1ncc2c3ccccc3n(Cc3cccc(Cl)c3)c2c1=O)N1CCC2(CC1)OCCO2 | 0.2 | 79.3* | -10.7* | 0.1 | 91.3*
CC(C)[C@@]1(NC(=O)[C@@H]2C[C@@H]3c4cccc5[nH]cc(c45)C[C@H]3N(C)C2)O[C@@]2(O)[C@@H]3CCCN3C(=O)[C@H](Cc3ccccc3)N2C1=O | nt | nt | -5.39* | nt | nt
Cn1c(=O)cc(SCC(=O)N2CCC3(CC2)OCCO3)c2ccc(Cl)cc21 | nt | nt | 0.504 | nt | nt
Cc1ccccc1C1=NCC(=O)N(CC(=O)NCc2ccco2)c2sc3c(c21)CCCC3 | 0.3 | 65.8* | -7.21* | 0.2 | 84.0*
O=C(c1ccc(CS(=O)(=O)c2ccc(Br)cc2)o1)N1CCC2(CC1)OCCO2 | 0.6 | 41.6 | 1.51 | 0.5 | 53.6*
Oc1c(Br)cc(Br)cc1Oc1ccc(Br)cc1Br | nt | nt | 1.46 | nt | nt
CCN1CCN(Cc2cc(OC)c(OC)cc2[N+](=O)[O-])CC1 | 1.1 | -13.8 | 0.456 | 1.1 | -9.6
Clc1cc(I)cc(Cl)c1NC1=NCCN1 | nt | nt | -0.226 | nt | nt
CC[C@H]1CN(C)CCc2c([nH]c3ccccc23)C(=O)C[C@@H]1/C(=C\OC)C(=O)OC | nt | nt | -1.42 | nt | nt
CCC(=O)c1cn(Cc2ccc(C#N)cc2)c2ccccc12 | 0.6 | 38.6 | -2.12 | 0.6 | 44.1
C[N+](C)(C)c1ccccc1 | nt | nt | -2.35 | nt | nt
COC/C=C1\CN2C3C[C@@H]1[C@H]1COC4=Nc5cc(OC)c(OC)c(OC)c5[C@@]43C[C@@H]12 | nt | nt | 0.678 | nt | nt
COc1cccc(OC)c1C(=O)Nc1nc(N)n(-c2ccccc2)n1 | 1.2 | -15.6 | nt | 0.8 | 18.1
O=C1C2CCCN2C(c2ccncc2)N1c1ccc(Cl)c(Cl)c1 (configuration not stated) | 0.3 | 67.8* | 0.295 | 0.1 | 88.3*
CCC(=NCc1cc(OC)cc(OC)c1)c1c(O)n(C)c(=O)n(C)c1=O | 0.7 | 29.1 | 0.424 | 0.2 | 81.0*
CN1C(=O)NC(=O)[C@]2(Cc3ccccc3N3CCN(c4ccccc4)CC32)C1=O (some centres not stated) | 0.8 | 21.0 | -1.19 | 0.7 | 31.3
O=C(NC(Oc1ccccc1)C(Cl)(Cl)Cl)c1ccccc1 (configuration not stated) | 0.8 | 15.3 | -0.381 | 0.9 | 8.7
O=C(Cc1ccccc1)Oc1ccccc1N1C(=O)CCC1=O | 1.2 | -16.9 | 0.0403 | 1.2 | -19.7
CCC(=NCc1ccc2c(c1)OCO2)c1c(O)n(C)c(=O)n(C)c1=O | 0.7 | 29.2 | -0.172 | 0.4 | 61.6*
COc1ccccc1CN1CCCCC1c1cccnc1 (configuration not stated) | 0.5 | 50.4* | -2.13 | 1.1 | -8.8
Cc1ccc(C(c2nnnn2Cc2ccccc2)N2CC=C(c3ccc(F)cc3)CC2)cc1 (configuration not stated) | 0.3 | 70.1* | -3.16* | 0.5 | 50.5*
O=C(c1ccccc1F)c1cn(CC(=O)N2CCCCC2)c2ccccc12 | 0.2 | 80.3* | 0.0125 | 0.7 | 30.5
CN1CC2=CC(O)CC3Oc4c(O)ccc(c4[C@]23C)C1 (some centres not stated) | nt | nt | 0.662 | nt | nt
CCOCCCn1c(N)c(C(=O)Nc2sc3c(c2C(=O)OC)CCCC3)c2nc3ccccc3nc21 | 0.9 | 14.1 | -0.348 | 0.8 | 20.3
CCCC1=C(C(=O)OCC)C2(C(=O)Nc3ccc(C)cc32)C(C#N)=C(N)O1 (configuration not stated) | 0.4 | 61.5* | -0.807 | 0.5 | 51.1*
COc1ccc(C=C2C(=O)N(C)C(=O)N(C)C2=O)cc1CSc1ccccn1 | 0.4 | 58.0* | -0.254 | 0.8 | 24.8
COc1ccccc1N1CCN(Cc2cccc(OC)c2O)CC1 | 0.5 | 51.5* | 0.506 | 1 | 2.7

Bioassay records deposited in PubChem BioAssay by several laboratories.
